# Screens deposited in PubChem by Sanford-Burnham Center for Chemical Genomics.
# Compounds with a hit are over-represented: about 28% of the library has one in this group of screens.
# CD11b adhes enh: CD11b/CD18-fibrinogen binding enhancement; P05107+P11215; K562 CD11b/CD18 adhesion to fibrinogen, ATPlite luminescence; activation, % at 10 µM; 0.07% of 93,000 active; AID 1499;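 active = 10 µM primary screen giving 50% or more activity, confirmed by 40% or more on retest at that dose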
# CYP2C19 act: activators of human cytochrome P450 2C19; P33261; 96,000 tested, under 10 active; recombinant CYP2C19, luciferin-H EGE luminescence; active compounds read high; 0 = fully inhibited enzyme, 1 = untreated enzyme; activation factor at 5 µM;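 active = activation factor of at least 2 at 5 µM in the primary screen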
# CYP2C9 act: activators of human CYP2C9; P11712; recombinant CYP2C9, luciferin-H conversion, luminescence; active compounds read high; factor 1 = untreated enzyme, 0 = blocked; activation factor at 5 µM; 1.4% of 96,000 active;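 active = activation factor of 2 or more for CYP2C9 at a 5 µM dose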
# Target sequence (P11712 whole entry, looked up): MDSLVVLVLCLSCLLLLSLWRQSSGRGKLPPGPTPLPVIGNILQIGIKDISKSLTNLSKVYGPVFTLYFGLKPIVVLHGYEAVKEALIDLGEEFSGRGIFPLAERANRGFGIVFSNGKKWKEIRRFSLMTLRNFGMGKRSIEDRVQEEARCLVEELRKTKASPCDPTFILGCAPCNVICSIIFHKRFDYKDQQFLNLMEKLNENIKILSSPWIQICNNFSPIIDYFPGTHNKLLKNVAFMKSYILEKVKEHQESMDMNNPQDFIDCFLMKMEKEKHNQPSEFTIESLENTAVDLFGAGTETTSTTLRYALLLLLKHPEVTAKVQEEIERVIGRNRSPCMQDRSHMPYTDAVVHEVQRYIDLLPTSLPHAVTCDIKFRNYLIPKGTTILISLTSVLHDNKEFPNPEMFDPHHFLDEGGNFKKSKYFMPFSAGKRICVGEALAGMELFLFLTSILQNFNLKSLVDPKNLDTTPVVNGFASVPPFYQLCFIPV
# CYP2C9 inhib: inhibitors of human CYP2C9; P11712; CYP2C9 Supersomes, luciferin-H conversion, luminescence; inhibition, % at 5 µM; 20% of 96,000 active; AID 777;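 active = blocking of liver enzyme CYP2C9 beyond about 50% at 5 µM, limit read from the data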
# CYP2C19 inhib: inhibitors of human CYP2C19; P33261; CYP2C19 Supersomes, luciferin-H EGE luminescence, 30 min; inhibition, % at 5 µM; 21% of 96,000 active; AID 778;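 active = CYP2C19 inhibition above a set limit at 5 µM in the primary screen, cut at about 50% in these data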
# Mac1 fbg inh: blocks human CD11b/CD18 adhesion to fibrinogen; P05107+P11215; K562 CD11b/CD18 adhesion to fibrinogen, ATPlite luminescence; Mn2+ added to activate the integrin; inhibition, % at 10 µM; 0.54% of 93,000 active; AID 1497;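 active = primary inhibition of 50% or more at 10 µM, then 40% or more on retest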
# A number is an active result; . = inactive; / = no result given.
SMILES,CD11b adhes enh,CYP2C19 act,CYP2C9 act,CYP2C9 inhib,CYP2C19 inhib,Mac1 fbg inh
O=C(c1ccc([N+](=O)[O-])cc1)N(C1=NCCCCS1)c1ccccc1,.,.,.,.,.,.
Cc1ccc(-c2ccc(C3C(C#N)=C(N)Oc4n[nH]c(C)c43)o2)cc1 (centres undefined),/,.,.,.,.,/
NC(=O)C1CCN(C(=O)c2ccc(NC3=NC4CS(=O)(=O)CC4S3)cc2)CC1 (centres undefined),.,.,.,.,.,.
COC(=O)Cn1c(SCc2ccccc2)nc2ccccc21,.,.,.,.,58,.
Cc1noc(C)c1CSCC(=O)OCc1nc2ccccc2c(=O)n1CC#N,.,.,.,65.0,.,.
CCOC(=O)c1cnc(-n2nc(C)cc2C)nc1NC,.,.,.,.,.,.
Cc1nc2ncnn2c(N2CCC(C(=O)NC3CCCC3)CC2)c1Cc1ccccc1,.,.,.,60,66,.
Cc1ccc(Nc2n[nH]c(C)c2[N+](=O)[O-])cc1C,.,/,/,/,/,.
O=C(NCCSCc1c(F)cccc1Cl)c1ccco1,.,.,.,75,80,.
COc1ccc(C(C)C)cc1S(=O)(=O)NCc1ccccn1,.,.,.,52,65,.
COCCCNC(=O)c1oc2ccc(S(=O)(=O)N(C)C3CCCCC3)cc2c1C,.,.,.,76.3,.,.
Cc1onc(-c2c(F)cccc2Cl)c1C(=O)Nc1nnc(C2CC2)s1,.,.,.,63,62,.
Cn1c(Cn2nnc3ccccc32)nnc1SCC(=O)c1ccc(F)cc1,.,.,.,.,.,.
CC(C)(C)NC(=O)Cn1c(-c2nonc2N)nc2ccccc21,.,.,.,76,62,.
c1ccc(C(Cc2nc(-c3ccccn3)no2)c2ccccc2)cc1,/,.,.,54.5,.,/
COc1cc(S(=O)(=O)N2CCN(c3ccccc3)CC2)ccc1Cl,.,.,.,.,.,.
CCN(CCCCN1C(=O)c2ccccc2C1=O)c1ccc2c(c1)C(=O)N(C)C2=O,.,.,.,.,.,.
Cc1cc(Cl)c(S(=O)(=O)N2CCSCC2)cc1OCC(=O)NC1CCCCC1,.,.,.,56.7,66.4,.
CCOC(=O)C1C(=O)CC(C)(O)C(C(=O)OCC)C1c1ccco1 (centres undefined),.,.,.,.,.,.
O=C(NCC1COc2ccccc2O1)c1ccc(NC(=O)c2ccco2)cc1 (centres undefined),.,.,.,.,.,.
COc1ccc(Cl)cc1Nc1nc(-c2sc(NC(=O)c3ccco3)nc2C)cs1,/,.,.,62.5,.,/
COCc1cc(C)nc(SCC(=O)Nc2ccccc2C)c1C#N,.,.,.,.,94.2,.
CCOC(=O)c1cnc(SCC(=O)Nc2nc(C)c(C)s2)nc1N,.,.,.,91,51,.
O=S(=O)(NCC1CCCO1)c1ccc(Oc2ccccc2)cc1 (centres undefined),.,.,.,83,95,.
COc1ccc(C)cc1NC(=O)C1CC(=O)OC12CCCCC2 (centres undefined),.,.,.,.,78,.
SMILES,CD11b adhes enh,CYP2C19 act,CYP2C9 act,CYP2C9 inhib,CYP2C19 inhib,Mac1 fbg inh
c1ccc2c(c1)OCC(c1nnc3sc(-c4ccc5c(c4)OCO5)nn13)O2 (centres undefined),.,.,.,84,65,.
CCCOc1ccc(Br)cc1/C=N/O,.,.,.,.,.,.
Cc1nc2ccc(S(=O)(=O)NC(C(=O)NC3CCCC3)C(C)C)cc2s1 (centres undefined),.,.,.,.,.,.
CCOCCCNC(=O)C1CCN(S(=O)(=O)N2CC(C)CC(C)C2)CC1 (centres undefined),/,.,.,.,.,/
CC(C)(C)S(=O)(=O)c1c(C(=O)O)cccc1C(=O)O,.,.,.,.,.,.
C=CCOC(=O)C(C#N)c1nc2ccccc2nc1N1CCCC1 (centres undefined),.,.,.,.,.,.
